Source: PubChem BioAssay (National Center for Advancing Translational Sciences (NCATS))
FLuc inh: inhibitors of firefly luciferase; P08659; purified firefly luciferase, luminescence, 8 min; Potency, µM (titrated, usually from 57.1 µM), without a hit: top-dose activity change, negative = inhibition, usual class: inhibitors; 72,000 tested, 2.2% active; AID 411; further: on the % scale 0 is the no-effect control and ±100 the full control effect; nearly all actives have a fitted effect of over 40% in size
Target sequence (P08659 whole entry, looked up): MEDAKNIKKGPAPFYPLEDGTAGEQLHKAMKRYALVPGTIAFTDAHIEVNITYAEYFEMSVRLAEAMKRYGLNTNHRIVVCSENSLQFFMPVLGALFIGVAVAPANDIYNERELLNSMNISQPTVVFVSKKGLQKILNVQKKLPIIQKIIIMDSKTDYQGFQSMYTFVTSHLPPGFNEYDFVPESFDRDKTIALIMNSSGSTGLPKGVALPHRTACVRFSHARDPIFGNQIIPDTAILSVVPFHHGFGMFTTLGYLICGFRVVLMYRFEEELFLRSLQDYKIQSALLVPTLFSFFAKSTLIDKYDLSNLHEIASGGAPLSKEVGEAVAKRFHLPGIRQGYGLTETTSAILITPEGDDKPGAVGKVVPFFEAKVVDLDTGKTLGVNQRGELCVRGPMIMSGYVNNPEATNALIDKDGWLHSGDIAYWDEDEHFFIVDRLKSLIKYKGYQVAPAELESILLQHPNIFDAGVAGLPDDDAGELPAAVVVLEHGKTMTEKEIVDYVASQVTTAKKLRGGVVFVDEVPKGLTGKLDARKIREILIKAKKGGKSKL
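Luminescence read-out after 8 min at room temperature; enzyme reaction used luciferin plus 10 uM ATP (linear range) in imidazole buffer pH 7.2 with KCl, MgCl2, Tween 20 and BSA. Each sample was run as a titration.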
HEK293 cAMP ctrl: raises cAMP in parental HEK293 cells, TSHR agonist counter-screen; parental HEK293 CNG cAMP sensor, membrane potential fluorescence; Potency, µM (doses to about 57.1 µM), for inactives: at the highest dose activation, hits mostly activators; 73,000 tested, 2.5% active; AID 938; further: % of control where 0% means no effect; nearly all actives have a fitted effect of over 55% in size
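Parental HEK 293 cells stably expressing a modified CNG channel (no TSHR) report cAMP rise as membrane depolarization. Membrane potential dye with 100 uM RO 20-1724 was loaded for 60 min at room temperature, then compound added for 30 min; fluorescence read at 590 nm.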
Bst PK mod: modulators of Bacillus stearothermophilus pyruvate kinase. purified pyruvate kinase, luminescence ATP production; ribose 5-phosphate activator present at AC10. Potency, µM. 51,000 tested, 1.2% active. AID 361; in the data active means potency below about 11 µM; inconclusive means mostly about 12 µM to 25 µM;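 the screen sought inhibitors and activators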;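 further: scaled between full activation by ribose 5 phosphate and full inhibition by luteolin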
TSHR ag: agonists of human thyroid stimulating hormone receptor | HEK293-CNG-TSHR cells (CNG channel as cAMP sensor), membrane potential dye, cAMP | 73,000 tested, 0.48% active | Potency, µM (titrated, usually from 57.1 µM), for inactives: top-dose activation, most hits filed as activators; active means well fitted activation curve with a large enough effect in the main read-out, with a control signal flat, not every such curve was filed as active; inconclusive means small, poorly fitted or top-dose-only effect, or a change in a side signal; inactive means no such curve, though single readings can be large or run the other way; % of control where 0% means no effect;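 further: the control signal comes from parental cells without the receptor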
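cAMP rise detected as CNG-channel membrane depolarization by fluorescent dye (emission 590 nm), 30 min after compound, following 60 min dye loading containing 100 uM RO 20-1724 at room temperature. Cells: TSHR/CNG HEK 293, with parental CNG HEK 293 as control.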
Active calls of the source: *; [ ] = dose if it differs, or a comment. In the library only some 5.2% were active in any assay of this set; here they are far more common. Unless noted, the call rests on the fitted dose curve; in most records, active means well fitted curve in the direction sought with a large enough effect; inconclusive means small, poorly fitted or top-dose-only effect, or another doubt; inactive means no such curve, though single readings can be large; an effect the other way counts as inactive or inconclusive. Potency means the concentration at half of the fitted maximal effect.

For O=Nc1c2nc3ccccc3n(O)c-2c2ccccc12 the results were FLuc inh -5.8%, HEK293 cAMP ctrl -9.7%, Bst PK mod 7.25* and TSHR ag -16.5%.
O=C(Nc1ccc2sccc2c1)c1ccc(Cl)s1 was read as FLuc inh 1.58µM*, HEK293 cAMP ctrl 2.1% and TSHR ag 10.8%.
Screening COc1cc(-c2nnc(SCc3c(F)cccc3Cl)o2)cc(OC)c1OC returned FLuc inh 0.3%, HEK293 cAMP ctrl 31.6µM* and TSHR ag inconclusive.
For C[C@@H]1C=C[C@](Cc2ccccc2)(C(=O)NCCCNc2ncc(C(F)(F)F)cc2Cl)N1C(=O)c1ccccc1 the results were HEK293 cAMP ctrl 25.1µM* and TSHR ag inconclusive.
Screening COc1ccc(C)cc1NC(=O)CSc1nnc(-c2ccccn2)n1Cc1ccco1 returned FLuc inh 1.2%, HEK293 cAMP ctrl 10µM*, Bst PK mod >57 and TSHR ag inconclusive.
`Cc1ccc(OCc2nc(-c3ccccc3)no2)c(C)c1` gave FLuc inh 15.8µM*, HEK293 cAMP ctrl inconclusive and TSHR ag inconclusive.
`COc1ncc2nc(CCc3ccccc3)c(=O)n(Cc3cccs3)c2n1` gave FLuc inh 0.3%[11.4 µM], HEK293 cAMP ctrl 10µM* and TSHR ag inconclusive.
Screening Cc1csc(NC(=O)CSc2nc(C)cs2)n1 returned FLuc inh -5.2%, HEK293 cAMP ctrl 8.7%, Bst PK mod >57 and TSHR ag -2.2%.
For O=C1CC(c2ccc(F)cc2)Cc2nc(N3CCc4ccccc43)ncc21 (stereo unspecified) the results were FLuc inh 2.0%, HEK293 cAMP ctrl 21.7%, Bst PK mod >57 and TSHR ag 21.6%.
`COc1ccc2c(c1OC)C(=O)N1c3ccccc3SC21` (stereo unspecified) gave FLuc inh 5.01µM* and Bst PK mod inactive.
Screening CCc1nc(SCC(=O)N2CCN(C(=O)c3ccco3)CC2)c2c3c(sc2n1)CCCC3 returned FLuc inh -5.6%, HEK293 cAMP ctrl 21.1%, Bst PK mod >57 and TSHR ag -2.6%.
COc1cc(-c2nnc(-c3cccnc3)o2)cc(OC)c1OC was read as FLuc inh 8.6%, HEK293 cAMP ctrl -6.4%, Bst PK mod >57 and TSHR ag -0.6%.
`COc1ccc(NS(=O)(=O)c2cccc(-c3nnc4n3CCCCC4)c2)cc1` gave FLuc inh 1.3%, HEK293 cAMP ctrl inconclusive, Bst PK mod >57 and TSHR ag inconclusive.
Screening CCCn1cc(SCC(=O)NCc2ccco2)c2ccccc21 returned FLuc inh 0.2%, HEK293 cAMP ctrl 22.5%, Bst PK mod >57 and TSHR ag 16.7%.
Screening COCCCn1c(SCC(=O)NC2CCCC2)nnc1-c1ccco1 returned FLuc inh 1.5%, HEK293 cAMP ctrl -2.5%, Bst PK mod >57 and TSHR ag 11.1%.
Screening CC1(C)CCC(C)(C)c2cc(C(=O)Nc3ccc(C(=O)O)cc3)ccc21 returned FLuc inh -0.2%, HEK293 cAMP ctrl inconclusive and TSHR ag inconclusive.
Screening COC(=O)[C@@]1(Cc2ccccc2)C=C[C@@H](C)N1C(C)=O returned HEK293 cAMP ctrl 3.3% and TSHR ag 4.1%.
`Cc1ccc2[nH]c3c(c2c1)CN(C(=O)CN1CCN(c2ccccc2F)CC1)CC3` gave FLuc inh 4.0%, HEK293 cAMP ctrl -12.9%, Bst PK mod >57 and TSHR ag -3.6%.
Screening CCN(CC)C(=O)Oc1ccc2c(=O)c(-c3ccccc3)coc2c1 returned FLuc inh 15.8µM*, HEK293 cAMP ctrl inconclusive and TSHR ag inconclusive.
For O=C(c1ccccc1)n1nc(-c2ccccc2)nc1NCc1ccco1 the results were FLuc inh 1.1%, HEK293 cAMP ctrl 19.4% and TSHR ag 25.1µM*.
Screening CS(=O)(=O)c1ccc2nc(NC(=O)c3ccco3)sc2c1 returned FLuc inh 3.98µM*, HEK293 cAMP ctrl 3.1% and TSHR ag -9.9%.
For O=C(Nc1nc2ccc(S(=O)(=O)N3CCCCC3)cc2s1)c1ccncc1 the results were FLuc inh -1.7%, HEK293 cAMP ctrl -0.2%, Bst PK mod >57 and TSHR ag -0.3%.
For Cc1ccc(S(=O)(=O)NCCC(=O)N2CCCCC2)cc1 the results were FLuc inh 3.3%, HEK293 cAMP ctrl -3.5%, Bst PK mod >57 and TSHR ag 13.7%.
`COc1ccc(-c2cc(CCCC(=O)NCc3ccccn3)no2)cc1` gave FLuc inh 10µM*, HEK293 cAMP ctrl -0.3% and TSHR ag 2.0%.
Cc1cc(NC(=O)CSc2nnc(COc3ccccc3)o2)no1 was read as FLuc inh 4.0%, HEK293 cAMP ctrl -5.0%, Bst PK mod >57 and TSHR ag -2.7%.
COc1ccc(N/C=C(\C#N)c2nc3ccccc3n2C)c(OC)c1 was read as FLuc inh 3.98µM* and Bst PK mod 10.2*.
